Shown are actives, neighbours in structure and some others; about 3.7% of the full set was active somewhere.
Wnt act = Wnt/beta-catenin pathway activation. Wnt/beta-catenin reporter cell assay, activator, plate reader. activation, % at 9.35 µM. 1.2% of 300,000 active; in the data active = activation above about 30%, passing the limit was not always enough; inconclusive = no clear call, values can overlap the other calls;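 note: 0% = neutral control wells and 100% = positive control wells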
rRNA inh HTS = inhibitors of bacterial rRNA selective over humanized ribosomes; 1.6% of 350,000 active; AID 720706; E. coli WT GFP vs humanized-ribosome RFP mutants, fluorescence, 24 h; hits give low values; DMSO median 0, no signal -100; GFP signal change (wild-type ribosome), % (test concentration not listed);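 active = significant combined selectivity score with lowered wild-type GFP, culture density cut under 30%, mutant RFP and density less affected; inactive = any of these conditions unmet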
MLL AF4-AF9 inh = MLL-AF4/AF9 protein interaction inhibition; P42568; AlphaScreen, biotin-AF4 peptide binding to FLAG-AF9; inhibition, % at 10 µM; 0.47% of 350,000 active; AID 651704;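 active = every replicate reaching a set inhibition limit, whatever the replicate mean, cut at about 25% in these data; inconclusive = mean inhibition reaches that limit but some replicates miss it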;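 note: 0% = plate neutral control median and 100% = total signal loss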
Target sequence (P42568 whole entry, looked up): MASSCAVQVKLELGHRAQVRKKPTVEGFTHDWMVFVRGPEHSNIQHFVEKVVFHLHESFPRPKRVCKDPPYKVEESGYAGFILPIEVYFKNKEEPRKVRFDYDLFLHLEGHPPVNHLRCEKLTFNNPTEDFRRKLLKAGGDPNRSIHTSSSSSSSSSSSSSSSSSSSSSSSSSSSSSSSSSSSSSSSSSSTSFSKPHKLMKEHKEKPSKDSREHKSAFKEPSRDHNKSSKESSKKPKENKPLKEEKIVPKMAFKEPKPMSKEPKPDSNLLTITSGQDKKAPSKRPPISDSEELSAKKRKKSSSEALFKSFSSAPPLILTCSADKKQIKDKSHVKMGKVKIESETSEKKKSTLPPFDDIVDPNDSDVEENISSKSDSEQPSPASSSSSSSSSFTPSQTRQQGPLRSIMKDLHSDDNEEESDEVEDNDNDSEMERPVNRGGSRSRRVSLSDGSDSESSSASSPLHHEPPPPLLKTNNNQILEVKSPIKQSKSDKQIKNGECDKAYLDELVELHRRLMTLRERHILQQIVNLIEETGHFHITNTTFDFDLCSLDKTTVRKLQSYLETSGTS
MITF TRPM1 HTS = activators of MITF-driven TRPM1 promoter activity in SK-MEL-5 cells; SK-MEL-5 TRPM1-promoter luciferase, 24 h; % of positive control, neutral wells = 0; activation, % at 12.5 µM; 0.75% of 300,000 active;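 active = mean activation of at least 80% with every replicate also reaching 80%; inconclusive = mean reaches 80% but some replicate falls short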;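 note: 0% = neutral control wells and 100% = parthenolide positive control wells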
esBAF inh = SWI/SNF esBAF complex inhibition; mouse ES cells, Bmi1-luciferase knock-in reporter, 24 h; 100% = twice the neutral-well signal; reporter increase, % at 12.5 µM; 2% of 350,000 active; AID 602393; in the data active = activation above about 40%; inconclusive = no clear call, values can overlap the other calls;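 note: 0% = median of the plate's neutral control wells and 100% = double that signal; a rise in the Bmi1 reporter signal indicates esBAF inhibition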
An asterisk follows results filed as active; ? = inconclusive; / = no result given.

SMILES	Wnt act	rRNA inh HTS	MLL AF4-AF9 inh	MITF TRPM1 HTS	esBAF inh
CCCc1c(C)[nH]c2ccc(NC(C)=O)cc2c1=O	/	/	/	-5	-7
CCc1c(C)sc2nc3c(C(=O)N4CCOCC4)cc(C(=O)c4ccccc4O)cn3c(=O)c12	-1	19	21	6	-4
O=C1CC(c2ccccc2)Cc2nc(N3CCc4ccccc43)ncc21 (configuration not stated)	/	/	/	5	-2
O=C(N1CCc2cc(S(=O)(=O)NC[C@H]3O[C@@H](n4ccc(=O)[nH]c4=O)[C@H](O)[C@@H]3O)ccc2C1)C(F)(F)F	3	3	-1	-13	-4
O=C(Nc1nnc(SCc2ccccc2)s1)C1=COCCO1	-5	-8	3	63	67*
COc1ccccc1C(=O)N1CC(=O)Nc2ccc(C)cc2C1c1ccc(F)cc1 (configuration not stated)	0	0	2	-14	6
CCOC(=O)c1c(C)[nH]c(C(=O)OCC(=O)c2ccccc2)c1C	49*	-22	1	122*	45*
COC(=O)c1cc2c(c3c4cc(F)ccc4n(S(=O)(=O)c4ccc(C)cc4)c13)C(=O)N(c1ccc(OC)cc1)C2	9	1	-2	/	/
CC(=O)NCc1ccc(-c2csc(-c3cccs3)n2)cc1	20	-10	3	55	53*
Cc1cccc(C(=O)N2CCCC(c3nc(-c4ccc(C)o4)no3)C2)c1 (configuration not stated)	12	-4	1	55	51*
Oc1ccccc1CN1CCN(C(O)(c2ccccc2)c2ccccc2)CC1	3	-42	4	-5	-1
O=C(Cc1ccncc1)Nc1ccc2c(c1)[C@H]1C[C@@H](CC(=O)NC3CCCCC3)O[C@@H](CO)[C@H]1O2	/	-2	-1	/	-4
Cc1noc(NC(=O)c2cccc(C(F)(F)F)c2)c1Cl	-1	-48*	-3	5	/
Nc1c(C(=O)NCc2ccco2)nnn1-c1ccccc1	15	/	/	37	50*
CCCCN(Cc1ccccc1)S(=O)(=O)c1c(N)n(C)c(=O)n(C)c1=O	4	/	0	-6	-4
Cc1scc(C(=O)NNC(=S)NC(C)c2ccccc2)c1C (configuration not stated)	3	-20*	2	1	/
O=C(O)C1CC(c2ccccc2)=Nc2ccccc2S1 (configuration not stated)	-2	-16	7	51	52*
Cc1ccccc1N1C(=O)C(Cc2ccc(F)cc2)S/C1=C(\C#N)C(N)=O (configuration not stated)	-3	-31*	0	/	/
COc1cc(/C=C2/SC(=S)N(CC(=O)O)C2=O)ccc1OC(=O)c1cccs1	5	-19*	-1	9	4
CC1(C)CC2CC(C)(CN2C(=S)NC(=O)c2ccccc2Cl)C1 (configuration not stated)	-1	-33	7	5	3
C[C@@H]1CCCCO[C@H](CN(C)Cc2ccncc2)[C@@H](C)CN([C@H](C)CO)C(=O)c2cc(NS(=O)(=O)c3cn(C)cn3)ccc2O1	/	0	-2	/	3
O=C(NNC(=O)C12CC3CC(CC(C3)C1)C2)c1cccc(O)c1	0	3	1	-6	14
O=c1cc(Nc2ccc3c(c2)OCO3)[nH]c(=O)n1-c1ccc(Br)cc1	/	/	/	0	5
O=C(Nc1ccc(-c2nc3cc(Cl)ccc3c(=O)o2)cc1)c1ccco1	-6	/	/	3	/
Cc1ccsc1C(=O)OCc1cc(=O)n2ccsc2n1	54*	3	-5	77	-9
SMILES	Wnt act	rRNA inh HTS	MLL AF4-AF9 inh	MITF TRPM1 HTS	esBAF inh
CNc1cccc(-c2ccc(C(C)=O)s2)n1	-2	/	-11	/	53*
COc1ccc(-c2nc(SCC(=O)Nc3cc(C)on3)n[nH]2)cc1	/	/	/	10	-5
O=C1CC(N2CCC(O)(c3ccc(Cl)cc3)CC2)C(=O)N1 (configuration not stated)	-1	/	/	3	4
Nc1nc2ccccc2n1C(=O)c1ccco1	37*	/	/	28	/
CCN(CC)c1ccc(Nc2nc(-c3cccnc3)cs2)cc1	29	-14	2	112*	60*
CN(C)c1cc[n+](/C(C(=S)Nc2ccc(SC(F)F)cc2)=C(/[O-])c2ccccc2)cc1	0	-19*	4	-14	6
CCOc1ccc(NS(=O)(=O)c2cc(NC(=O)CCC(=O)c3cccs3)ccc2Cl)cc1	-4	-12	-3	10	/
CCOc1nc(C)cc(COC)c1C(N)=O	0	11	-2	-11	/
O=C(COc1ccccc1Br)Nc1ccc(S(=O)(=O)N2CCCC2)cc1	-1	-23*	-4	7	5
COc1ccc(COCC23N=C4SCC(=O)N4[C@H](c4ccccc4O2)[C@H]3CO)cc1	/	/	-2	/	/
CN(C)C(=O)c1ccc(-c2ccc(C3[C@H]4CNC[C@@H]3N4S(=O)(=O)c3ccccc3F)cc2)cc1 (some centres not stated)	/	-1	6	/	/
Cn1c(CSCc2ccc(F)cc2)n[nH]c1=S	-1	7	-17	7	3
O=C(O)c1cccc(-c2noc(-c3cccc(Cl)c3)n2)c1	37*	4	-4	-91	-82
COCCn1c(C)cc(/C=C2\NC(=S)N(C)C2=O)c1C	-1	7	4	19	/
O=C(CC(Nc1ccc(Cl)cc1Cl)C(=O)O)c1ccccc1 (configuration not stated)	-13	-3	/	-14	/
N#Cc1c2n(c3c(=O)n(Cc4ccccc4)cnc13)CCCC2	-2	-25*	-5	0	0
Oc1ccc(/C=N/Nc2nccnc2Cl)cc1	47*	/	/	-4	-4
c1ccc(-c2noc(-c3cccc4ccccc34)n2)cc1	/	/	/	38	76*
Cc1ccc(C)c(OCC(=O)O/N=C(\N)c2ccccn2)c1	45*	/	/	96*	72*
O=C1CNC(=S)N1c1nc(-c2ccccc2)cs1	50*	6	-5	88*	/
CN1CCc2c(sc3nc(SCC(=O)NCc4ccco4)n(-c4ccccc4)c(=O)c23)C1	16	3	6	50	70*
COc1cccc(C(=O)Nc2nc(C)cs2)c1	44*	/	/	38	0
CCN1C(=O)S/C(=C\c2ccc(N3CCOCC3)cc2C)C1=O	81*	/	/	66	55*
COc1ccc(NC(=O)C2CCN(S(=O)(=O)c3cccc4nonc34)CC2)cc1OC	20	5	26*	8	-1
COC(=O)c1ccc(CSc2nc(N)cc(N)n2)cc1	/	-3	/	32	52*
SMILES	Wnt act	rRNA inh HTS	MLL AF4-AF9 inh	MITF TRPM1 HTS	esBAF inh
C[C@H](CO)N1C[C@H](C)[C@H](CN(C)C(=O)CCCN(C)C)OCc2cnnn2CCCC1=O	/	-1	-7	/	4
CC1(C)Cc2c(cnn2-c2ccc(F)cc2)C(NC(=O)CCN2CCCC2=O)C1 (configuration not stated)	17	4	0	26	44*
COc1ccc(C(=O)NC(=S)Nc2nc(C)cc(C)n2)cc1Br	42*	0	-3	/	/
COc1ccc(NC(=O)NS(=O)(=O)c2ccc(C)cc2)cc1OC	32*	8	12	5	-3
COc1ccc(NC(=O)c2cc(C)on2)cc1	34*	5	1	75	38
Cc1ccc(NC(=O)c2cc(-c3cc(Cl)ccc3O)n[nH]2)cc1C	4	0	-3	1	0
COc1ccccc1OCCNC(=O)c1ccc(S(=O)(=O)N(C)C)cc1	-2	-18*	1	-2	5
Cc1ccc(NC(=O)Nc2ccccc2C(=O)NCc2ccccc2)cc1	/	/	/	48	51*
COC(=O)Cc1ccc(NC(=S)N2CCN(C)CC2)cc1	11	6	-2	5	/
CC(C)OCCCn1c(=N)c(S(=O)(=O)c2ccccc2)cc2c(=O)n3ccccc3nc21	0	3	0	10	-2

Compound activity as filed in PubChem BioAssay.
